DT40 TDP1 no CPT: qHTS for Inhibitors of human tyrosyl-DNA phosphodiesterase 1 (TDP1): qHTS in cells in absence of CPT; DT40 Tdp1-/- hTDP1 cells, no CPT, ATP luminescence, 48 h; Potency, µM (doses to about 46.2 µM), actives largely listed as inhibitors; 420,000 compounds, 15% hits; further: nearly all actives have a fitted effect of over 55% in size
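Growth of hTDP1-complemented DT40 Tdp1-knockout cells is measured by ATP luminescence after at least 48 hr compound exposure at 37 °C, with DMSO substituting for the 20 nM CPT used in the parallel screen.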
HT1080-NT tox: kills 2HG-producing HT-1080-NT fibrosarcoma cells. HT-1080-NT fibrosarcoma viability, CellTiter-Glo ATP luminescence, 48 h. 360,000 compounds, 1.6% hits. AID 686970. Potency, µM (highest dose often 46.1 µM), hits mostly cytotoxic;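 further: NT is the 2HG producing partner of a matched IDH1 knockdown line; nearly all actives have a fitted effect of over 55% in size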
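HT-1080-NT fibrosarcoma cells (2HG-overproducing), 750 cells/well in RPMI with 5% FBS, dosed after 2 h and incubated 48 h at 37C. CellTiter-Glo luminescence normalized to DMSO and no-cell wells; concentration-response curves fitted and classed.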
HepG2 tox: HepG2 cytotoxicity, counter-screen for TGF-b inhibitors. HepG2 CAGA-GFP viability, ATP luminescence, 18 h. Potency, µM (titrated, usually from 46.1 µM), hits mostly cytotoxic. AID 588856. 410,000 compounds, 0.76% hits
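HepG2 CAGA-GFP cells (1000/well, DMEM with 1% FBS) received compound, then TGF-beta at 500 pg/mL final, and were incubated 18 hours at 37 degrees C. Viability was read by CellTiter-Glo luminescence. Media-only wells were set as complete cell-killing and DMSO as no toxicity.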
TGFb inhibitor: TGF-b pathway inhibition | Potency, µM (series often up to 46.1 µM), hits mostly inhibitors | 410,000 compounds, 1.2% hits | HepG2 CAGA-GFP TGF-b/SMAD3 reporter, GFP fluorescence, 18 h; TGF-beta stimulated, 500 pg/mL final; further: nearly all actives have a fitted effect of over 65% in size
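HEPG2 CAGA-GFP, 1000 cells/well; 2 h settle, 37 C; cpd via pin tool; TGF-b 500 pg/mL final; 18 h, 37 C; GFP imaging ex488/em500-530; %Activity normalised to -TGF-b and +DMSO controls; CRC fit, curve class.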
TDP1 cell CPT: growth inhibition of DT40 Tdp1-/-;hTDP1 cells with camptothecin (screen for TDP1 inhibitors); AID 686979; Potency, µM (series often up to 46.2 µM), actives largely listed as inhibitors; 420,000 compounds, 12% hits; chicken DT40 Tdp1-/-;hTDP1 cells + 20 nM CPT, ATP luminescence, 48 h; further: nearly all actives have a fitted effect of over 55% in size
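Chicken DT40 Tdp1-/- cells stably complemented with human TDP1 were seeded at 400 cells/well in medium containing 20 nM camptothecin, exposed to pin-transferred compounds, and grown at 37 °C for at least 48 hr. Viability was read as ATP luminescence.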
HT1080 IDH1KD tx: kills HT-1080 cells with IDH1 knockdown | HT-1080 IDH1 knockdown viability, ATP luminescence, 48 h | Potency, µM (top dose mostly 46.1 µM), actives largely listed as cytotoxic | 360,000 compounds, 2% hits | AID 686971
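HT-1080-IDH1KD cells (IDH1 knocked down), 750/well in RPMI with 5% FBS, treated with compound 48 h at 37 degrees C. Viability by CellTiter-Glo luminescence, normalised to DMSO and no-cell wells; concentration-response curves classed.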
A number is an active result; – = inactive; ? = inconclusive; · = not tested or not shown; [ ] = dose if it differs, or a comment. Sampled rows, rich in hits. Any-hit rate of the full collection: about 17%. The call rests on the fitted dose curve; in most records, active means well fitted curve in the direction sought with a large enough effect; inconclusive means small, poorly fitted or top-dose-only effect, or another doubt; inactive means no such curve, though single readings can be large; an effect the other way counts as inactive or inconclusive.

SMILES	DT40 TDP1 no CPT	HT1080-NT tox	HepG2 tox	TGFb inhibitor	TDP1 cell CPT	HT1080 IDH1KD tx
Cc1cc(C)c(C)c(N=Nc2nc3ccccc3n2C)c1C	23µM	?	–	?	?	?
O=C(Nc1cccnc1)/C(N=Nc1cccnc1)=C(\O)c1ccccc1	–	–	–	–	–	–
Cc1ccc(Sc2ccc(NC(=O)CCN3C(=O)NC4(CCCC4)C3=O)cc2)c(C)c1	?	?	–	?	?	?
O=C(Nc1ccccc1)N1CCc2c([nH]c3ccccc23)C1C(F)(F)F (stereo not drawn)	?	?	–	?	–	–
CCOc1ccc(C(=O)NCCn2cc(SCC(=O)NCCc3ccc(OC)c(OC)c3)c3ccccc32)cc1	?	·	–	?	?	·
COc1ccc(N2CCN(C(=O)CSc3nc(-c4ccccc4)no3)CC2)cc1	–	·	–	–	–	·
CCCn1c(=O)c2sccc2n2c(CCCC(=O)N3CCN(c4ccccc4OC)CC3)nnc12	?	·	–	–	18µM	·
COC(=O)c1c(C)[nH]c(C(=O)CSc2ncnc3sc(-c4ccccc4)cc23)c1C	16µM	–	4µM	–	18µM	–
C[C@H]1CN([C@@H](C)CO)C(=O)CCCn2cc(nn2)CO[C@@H]1CN(C)C(=O)Nc1ccc(N2CCN(C)CC2)cc1	–	–	–	–	–	–
Cc1cccc(-n2c3nc(=O)[nH]c(=O)c-3cc3cc([N+](=O)[O-])ccc32)c1	–	?	–	?	4.6µM	?
CCCCNC(=O)c1sc(=S)n2c1[nH]c(=O)c1ccccc12	?	–	–	?	–	–
Cc1c(C(=O)NCC2COCCO2)cnn1-c1nccc(-c2cccs2)n1 (stereo not drawn)	–	·	·	·	–	·
CN(CC(=O)Nc1cccc(F)c1)CC(=O)Nc1cccc(S(=O)(=O)N2CCCCC2)c1	21µM	–	–	–	?	–
O=C(CSc1nnc(-c2ccccc2)c(-c2ccccc2)n1)NCCc1ccccc1	?	·	–	–	?	·
CCCCN(CC)S(=O)(=O)c1ccc(C(=O)Nc2nnc(-c3cccs3)o2)cc1	10.3µM	?	–	–	14.6µM	8.2µM
Cc1cc(C)c2sc(N3CCN(C(=O)C4CC4)CC3)nc2c1	18.4µM	·	–	–	29.1µM	·
Cc1cc(C(=O)c2ccc(Cl)cc2)c(NC(=O)CCl)s1	7.31µM	?	–	–	8.2µM	?
C=CCNC(=S)N1CCC(C(=O)c2ccc(C)cc2)CC1	?	–	–	–	25.9µM	–
COc1ccc(-c2ccc3c(c2)C2CC3CCN2C(=O)OCc2ccccc2)cc1 (stereo not drawn)	?	–	–	–	16µM	–
COCCNc1nc2c(c(=O)n(C)c(=O)n2C)n1Cc1cccc(C(F)(F)F)c1	3.66µM	–	–	?	3.26µM	–
Cc1ccc(NC(=O)c2ncn(CCCN3CCN(Cc4cccc5ccccc45)CC3)n2)cc1C	13µM	?	–	?	21µM	?
CNC(=O)c1ncoc1-c1ccc(Cl)cc1	?	?	–	–	–	–
CCOC(=O)Nc1ccc2c(c1)N(C(=O)OCCN(C)C)c1ccccc1CC2	?	–	–	–	18µM	–
CCOC(=O)N1CCc2c(sc3c2C(=O)NC(c2ccccc2)N3)C1 (stereo not drawn)	3.3µM	?	–	?	6.5µM	15µM
O=C(COCC(=O)N/N=C/c1ccc(F)cc1)N/N=C/c1ccc(F)cc1	–	–	–	–	–	–
SMILES	DT40 TDP1 no CPT	HT1080-NT tox	HepG2 tox	TGFb inhibitor	TDP1 cell CPT	HT1080 IDH1KD tx
O=C(CN1C(=O)NC2(CCCCCCC2)C1=O)Nc1ccc(OC(F)F)cc1	18µM	–	–	?	23µM	–
CCN(CC)CCCNC(=O)c1cc(Nc2ccc(OC)cc2)nc2ccccc12	23µM	–	–	–	18µM	?
CC(O)(c1cccnc1)c1nc(-c2cccc(C(F)(F)F)c2)cs1 (stereo not drawn)	14.6µM	23.1µM	–	–	18.4µM	?
CC(=O)Nc1ccc(S(=O)(=O)NC(C(=O)O)C(C)O)cc1 (stereo not drawn)	–	–	–	–	–	–
CN1CCc2cc3c(c4c2[C@H]1[C@H](O)c1ccccc1-4)OCO3	?	–	–	?	18µM	–
Cc1ccccc1S(=O)(=O)Cc1ccc(C(=O)N2CCN(c3cccc(C)c3C)CC2)o1	4.1µM	5.8µM	–	?	5.2µM	6.5µM
COc1ccc(/C=C(\C#N)c2nc(-c3cc(Cl)ccc3OC)cs2)cc1	–	·	–	–	–	·
Fc1ccc(/C=N/NC(=S)NCCc2ccccc2)cc1F	?	–	–	?	?	–
Cc1cccc(NC(=O)c2sc3nc4c(cc3c2N)CN(Cc2ccccc2)CC4)c1	18µM	·	–	–	15µM	·
COc1ccccc1N(C)S(=O)(=O)c1ccc(Cl)c(C(=O)NCCCN2CCOCC2)c1	–	–	–	–	–	–
CCN(CC(=O)Nc1ccccc1C(F)(F)F)C(=O)CN1C(=O)NC2(CCCCC2)C1=O	–	–	–	–	–	–
CCOC(=O)c1nn(-c2ccc(OCC)cc2)c2nc(-c3ccco3)c(C#N)c(=O)n12	23µM	–	–	–	?	–
CCOC(=O)c1c(S(=O)(=O)NCC(=O)N2CCN(c3ccc(F)cc3)CC2)c(C)n(C)c1C	–	–	–	–	–	–
CC1=C(C(=O)OC(C)C)C(c2cccc(F)c2)n2ncnc2N1 (stereo not drawn)	16µM	–	–	–	15µM	–
CC(C)(Cc1ccc(O)cc1)NC(=O)CC(=O)N/N=C/c1ccc(Cl)cc1	18µM	?	–	–	?	–
CCOc1cc(/C=C2\SC(=N)N(c3nonc3N)C2=O)ccc1OCCN1CCOCC1	21µM	–	–	–	13µM	–
CCOc1ccccc1Nc1nc2ccccc2c2nncn12	?	·	–	–	–	·
CC(C)(C)C(=O)Nc1c2c(nn1-c1ccccc1)CSC2	23.1µM	–	–	–	?	–
Cc1ccc(NC(=O)Nc2cccc([N+](=O)[O-])c2)cc1F	16µM	15µM	–	?	?	12µM
O=C(c1cc(-c2ccccc2)on1)N1CCOc2ccc(CN3CCN(c4ccccn4)CC3)cc2C1	–	·	·	·	–[9.04 µM]	·
Cc1ccc(S(=O)(=O)N2CC3C(=O)CC(c4ccccc4)N(S(=O)(=O)c4ccc(C)cc4)C3CC2c2cccc(Cl)c2)cc1 (stereo not drawn)	–	?	·	·	–	–
CC(C)(C)C(=O)CNS(=O)(=O)c1ccc(S(=O)(=O)NC2CCCC2)cc1	–	–	–	–	?	–
COc1ccc(NC(=O)CCS(=O)(=O)c2nc(-c3cccs3)cc(C(F)(F)F)n2)cc1	5.2µM	·	–	10µM	4.6µM	·

Source: PubChem BioAssay (National Center for Advancing Translational Sciences (NCATS))
